Consider 13 compounds from PubChem BioAssay.

Holding throughout (assay): modulators of BK channel variants, profiling panel, selectivity assay, cell-based, U2OS BacMam, thallium flux, beta subunits (AID 1259406);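 further: initial slope of Thallos dye fluorescence rise after thallium is added; log ratio against the mean of 0.3% DMSO vehicle wells on the same plate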
For assay [1], the system named is F380Y. Particulars: at 30 µM.
Assay [2] relates to F380Y/beta1. Particulars: at 30 µM.
Assay [3] concerns F380Y/beta2Delta. As to conditions: at 30 µM.
For assay [4], the system named is F380Y/beta4. Particulars: at 30 µM.
Assay [5] deals with Calcium-activated potassium channel subunit alpha-1 (Homo sapiens) + Leucine-rich repeat-containing protein 26 (Homo sapiens) (UniProt Q12791+Q2I0M4). Particulars: F380Y/Slo1WT/gamma1, at 30 µM.
Assay [6] deals with R275C. Particulars: at 30 µM.
Assay [7] relates to R275C/beta1. As to conditions: at 30 µM.
In assay [8] the test system is R275C/beta2Delta. As to conditions: at 30 µM.
For assay [9], the system named is R275C/beta4. Particulars: at 30 µM.
Assay [10] deals with R275C/Slo1WT/beta2. As to conditions: at 30 µM.

The structures appear in SMILES notation. Unmarked numbers belong to inactive results. Active and inactive are the calls of the source.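 How the source made its calls: active means thallium flux through the channel raised or lowered by more than 3 SD from vehicle-only wells, actives on both sides; inactive means the rest.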

Chain of Calcium-activated potassium channel subunit alpha-1 (Homo sapiens) + Leucine-rich repeat-containing protein 26 (Homo sapiens) (Q2I0M4 whole entry, looked up, one chain of several): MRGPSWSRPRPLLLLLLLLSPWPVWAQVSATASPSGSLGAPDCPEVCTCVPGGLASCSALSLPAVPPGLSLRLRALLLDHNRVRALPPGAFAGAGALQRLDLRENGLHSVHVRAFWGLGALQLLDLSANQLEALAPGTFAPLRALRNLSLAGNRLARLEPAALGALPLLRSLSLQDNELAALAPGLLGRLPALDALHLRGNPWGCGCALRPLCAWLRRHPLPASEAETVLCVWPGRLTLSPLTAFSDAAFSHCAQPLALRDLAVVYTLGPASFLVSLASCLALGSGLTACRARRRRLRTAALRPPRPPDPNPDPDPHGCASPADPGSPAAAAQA

Turning to `O=c1[nH]cnc2c1ncn2[C@H]1CC[C@@H](CO)O1`, the log fold change Tl+ flux in [1] is -0.00984; in assay [2] it was -0.0163; in assay [3], 0.0117; in [4], -0.00261; in assay [5], 0.0216; in assay [6], -0.0353. Also, the log fold change Tl+ flux is -0.00622 in assay [7], -0.00829 in [8], 0.000837 in assay [9] and 0.00413 in assay [10].
In the case of `CC[N+](C)(CC)CCOC(=O)C(O)(c1ccccc1)C1CCCCC1` (stereo not given), the log fold change Tl+ flux in [1] is -0.192 (active); in assay [2] it was -0.0336; in [3], -0.0141; in assay [4], -0.0257; in assay [5], 0.0349; in [6], -0.0159. Also, the log fold change Tl+ flux in assay [7] is -0.00643; in assay [8], 0.0312; in assay [9], 0.0157; in [10] it was 0.0812 (active).
As to `CC(=O)NS(=O)(=O)c1ccc(N)cc1`, the log fold change Tl+ flux in [1] is -0.0156; in assay [2], 0.00907; in [3] it was 0.0558; in assay [4], 0.0262; in [5], -0.0364; in assay [6], 0.0168. Further, the log fold change Tl+ flux was -0.00538 in [7], -0.00501 in [8], -0.00232 in assay [9] and 0.00853 in assay [10].
As to `Nc1nc(F)nc2c1ncn2[C@@H]1O[C@H](CO)[C@@H](O)[C@@H]1O`, the log fold change Tl+ flux in assay [1] was 0.0242; in assay [2] it was -0.00658; in [3] it was 0.0109; in assay [4], -0.0895; in [5] it was -0.000905; in assay [6] it was -0.0205. In addition, the log fold change Tl+ flux in assay [7] is -0.0181; in assay [8] it was -0.00769; in [9], -0.0294; in assay [10] it was -0.0303.
Take `CCOc1cc(CC(=O)N[C@@H](CC(C)C)c2ccccc2N2CCCCC2)ccc1C(=O)O`: the log fold change Tl+ flux in assay [1] is 0.252 (active); in assay [2], 0.45 (active); in assay [3] it was 0.217 (active); in assay [4], 0.297 (active); in assay [5], 0.0882; in assay [6], -0.00436. Moreover, the log fold change Tl+ flux in assay [7] is 0.495 (active); in [8], 0.262 (active); in [9] it was 0.161 (active); in assay [10] it was 0.0386.
As to `Cc1c(O)cccc1C(=O)N[C@@H](CSc1ccccc1)[C@H](O)CN1C[C@H]2CCCC[C@H]2C[C@H]1C(=O)NC(C)(C)C`, the log fold change Tl+ flux was 0.0722 in assay [1]; 0.0513 in [2]; -0.0274 in assay [3]; 0.0671 in assay [4]; 0.0165 in assay [5]; -0.105 in assay [6]. For the same compound, the log fold change Tl+ flux in assay [7] was 0.237 (active); in [8], -0.0795; in [9], -0.0349; in [10], -0.0218.
Take `CCc1c(C)[nH]c2c1C(=O)C(CN1CCOCC1)CC2` (stereo not given): the log fold change Tl+ flux in [1] was 0.0409; in [2], 0.015; in assay [3], 0.0445; in [4], -0.00138; in [5], -0.0511; in [6], 0.0162. The log fold change Tl+ flux in assay [7] was -0.0312; in assay [8] it was 0.0494; in assay [9] it was -0.0175; in [10], 0.00393.
For `Cc1cnc(NC(=O)C2=C(O)c3ccccc3S(=O)(=O)N2C)s1`, the log fold change Tl+ flux in assay [1] was -0.00196; in [2], -0.0291; in assay [3], 0.0267; in assay [4], 0.0475; in [5], 0.0367; in assay [6] it was -0.0331. For the same compound, the log fold change Tl+ flux is 0.00607 in [7], 0.00306 in [8], 0.00145 in assay [9] and 0.0334 in [10].
For `CN(C/C=C/C#CC(C)(C)C)Cc1cccc2ccccc12`, the log fold change Tl+ flux in assay [1] is -0.0709; in assay [2], -0.00172; in [3] it was -0.0506; in assay [4] it was -0.0252; in assay [5], 0.0229; in assay [6] it was -0.0273. In addition, the log fold change Tl+ flux in assay [7] was -0.3 (active); in assay [8] it was -0.238 (active); in [9], -0.00168; in assay [10] it was 0.012.
On to `CCCN1CCCC[C@H]1C(=O)Nc1c(C)cccc1C`, for which the log fold change Tl+ flux in [1] was 0.0271; in assay [2], 0.0176; in [3] it was 0.0505; in [4], 0.0334; in assay [5] it was -0.0126; in assay [6] it was 0.0086. Moreover, the log fold change Tl+ flux was 0.0221 in assay [7], 0.0105 in assay [8], 0.0113 in [9] and 0.0315 in [10].
Turning to `COc1ccc(C(=O)NCc2ccc(OCCN(C)C)cc2)cc1OC`, the log fold change Tl+ flux in assay [1] was -0.0346; in assay [2], -0.00341; in [3], -0.0465; in [4] it was -0.0244; in [5], -0.0979 (active); in [6] it was -0.0872. For the same compound, the log fold change Tl+ flux in assay [7] is -0.00904; in [8], -0.0505; in [9] it was 0.0059; in [10], 0.00939.
With `COC(=O)C1=C(C)NC(C)=C(C(=O)OCC(C)C)C1c1ccccc1[N+](=O)[O-]` (stereo not given), the log fold change Tl+ flux in assay [1] was 0.333 (active); in [2], 0.689 (active); in assay [3], 0.514 (active); in assay [4] it was 0.853 (active); in assay [5] it was 0.622 (active); in [6] it was 0.676 (active). The log fold change Tl+ flux was 0.741 (active) in assay [7], 0.206 (active) in assay [8], 1.13 (active) in [9] and 1.07 (active) in assay [10].
Take `C[C@]12C[C@H](O)[C@H]3[C@@H](CCC4=CC(=O)CC[C@@]43C)[C@@H]1CC[C@@H]2C(=O)CO`: the log fold change Tl+ flux in assay [1] was 0.0367; in [2], 0.0921; in [3] it was -0.00742; in assay [4] it was 0.0166; in assay [5], 0.0373; in assay [6], -0.04. Moreover, the log fold change Tl+ flux in [7] was 0.00127; in assay [8] it was 0.0285; in [9] it was 0.0631; in assay [10], 0.00421.
